Assay outcomes (PubChem BioAssay)
SMN2 splice up = SMN2 splice variant enhancement. HEK293 SMN2-luciferase splicing reporter, luminescence, 30-36 h. 210,000 compounds, 2.8% hits. AID 1458. Potency, µM (highest dose often 46.1 µM), actives largely listed as activators; note: nearly all actives have a fitted effect of over 55% in size
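qHTS luciferase splicing reporter: luminescence rises when SMN2 exon 7 is included in transfected HEK293 cells. Compound exposure lasted 30-36 h at 37C, with 4.5 mM final sodium butyrate as control, followed by a ONE-Glo read.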
ELG1 genotoxic = inducers of genotoxicity in HEK293T ELG1-luciferase cells; Potency, µM (series often up to 46 µM), most hits filed as activators; HEK293T ELG1-luciferase reporter, luminescence, 16 h; 330,000 compounds, 1.3% hits; note: nearly all actives have a fitted effect of over 60% in size
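Reporter readout depends on ELG1 protein level, which increases with genetic stress. After 16 hr compound exposure at 37 °C, luciferase activity was quantified using ONE-Glo.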
ELG1 repair inh = inhibitors of ELG1-dependent DNA repair in HEK293T cells. Potency, µM (top dose mostly 46.1 µM), actives largely listed as inhibitors. HEK293T ELG1-luciferase reporter, luminescence, 16 h; DNA damage induced by 5-fluorouridine. 330,000 compounds, 2.3% hits. AID 504467; note: nearly all actives have a fitted effect of over 55% in size
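Step one: seed 2,000 cells per well. Step two: pin-transfer compound or DMSO alongside 5-fluorouridine. Step three: incubate 16 hr, 37 °C, 5% CO2. Step four: add ONE-Glo, wait 30 min, read luminescence.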
Rab9 promoter act = activates the Rab9 promoter; Huh7 Rab9 promoter-luciferase reporter, luminescence, 24 h; Potency, µM (top dose mostly 9.22 µM), usual class: activators; 320,000 compounds, 2.8% hits; AID 485297; note: nearly all actives have a fitted effect of over 60% in size
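Luciferase signal after 10 min detection reagent at ambient indicates Rab9 promoter upregulation; stably transfected Huh7 cells were treated 24 h with compound in DMSO at 37 °C, 5% CO2.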
NPC1 promoter act = activators of NPC1 promoter; Huh7 NPC1 promoter luciferase reporter, 24 h; Potency, µM (titrated, usually from 9.22 µM), most hits filed as activators; 320,000 compounds, 2.4% hits; AID 485313; note: nearly all actives have a fitted effect of over 60% in size
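Quantitative HTS used a cell-based reporter: Huh7 cells stably bearing the NPC1 promoter upstream of luciferase were treated with compounds for 24 h, and promoter activation was read as luminescence.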
FLuc modulator = counter-screen for miR-21 project: firefly luciferase inhibitors or activators; P08659; purified FLuc, Km substrates, luminescence inhibition; Potency, µM (series often up to 57.5 µM), usual class: inhibitors; 360,000 compounds, 6.9% hits; AID 588342; note: nearly all actives have a fitted effect of over 55% in size
Target sequence (P08659 whole entry, looked up): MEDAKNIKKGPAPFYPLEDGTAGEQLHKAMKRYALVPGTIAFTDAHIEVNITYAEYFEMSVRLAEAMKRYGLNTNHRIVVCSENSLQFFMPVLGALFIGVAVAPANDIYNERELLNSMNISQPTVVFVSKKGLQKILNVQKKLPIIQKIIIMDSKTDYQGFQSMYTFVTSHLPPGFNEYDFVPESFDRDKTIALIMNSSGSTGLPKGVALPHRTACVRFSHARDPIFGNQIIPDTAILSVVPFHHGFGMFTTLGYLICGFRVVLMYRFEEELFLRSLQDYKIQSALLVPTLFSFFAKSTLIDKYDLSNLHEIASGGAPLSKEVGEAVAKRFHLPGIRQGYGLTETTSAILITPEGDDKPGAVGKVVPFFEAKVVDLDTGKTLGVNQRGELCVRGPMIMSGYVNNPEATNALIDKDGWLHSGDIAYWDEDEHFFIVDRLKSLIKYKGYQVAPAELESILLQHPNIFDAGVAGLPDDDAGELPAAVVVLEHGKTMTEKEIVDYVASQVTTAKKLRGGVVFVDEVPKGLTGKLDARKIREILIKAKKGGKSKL
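Purified P. pyralis luciferase (10nM final) with 10uM D-luciferin and 10uM ATP (Km levels) in 50mM Tris acetate pH 7.5, 10mM Mg acetate, 0.01% Tween-20, 0.05% BSA; qHTS 6-point titration, ~60 µM downward; luminescence read.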
Large screens that a line does not name were inactive. This is a sample that favours compounds with a hit; in the whole collection about 9.2% have one here. Calls come from the whole dose curve; as a rule, active = well fitted curve in the direction sought with a large enough effect; inconclusive = small, poorly fitted or top-dose-only effect, or another doubt; inactive = no such curve, though single readings can be large; an effect the other way counts as inactive or inconclusive.

Cc1c(NC(=S)N/N=C/c2ccc(O)cc2)c(=O)n(-c2ccccc2)n1C	none
COCCNC(=O)C(c1ccc(C)cc1)N(Cc1ccco1)C(=O)CCC(=O)Nc1ccccn1 (configuration not stated)	none (no result: SMN2 splice up)
COc1cc(OC)cc(-c2nc3ccccc3c(=O)n2OC(=O)c2ccc(C)c(C)c2)c1	ELG1 repair inh 10.3µM
COc1cc(/C=N/NC(=O)c2ccncc2)ccc1OCc1cnc(Cl)s1	SMN2 splice up 13µM, ELG1 repair inh inconclusive
C=CCN1CC(=O)N2C(C)c3[nH]c4ccccc4c3C[C@H]2C1=O (some centres not stated)	none (no result: SMN2 splice up)
COc1cccc(/C=C/C(=O)OCC(=O)NCc2ccco2)c1OC	none
Cc1sc(NC(=O)/C=C/c2ccc3c(c2)OCO3)nc1-c1ccccc1	ELG1 repair inh 8.2µM, FLuc modulator 9.53µM
CCN1Cc2cccc(C(=O)Nc3ccc(F)cc3)c2C1=O	none (no result: ELG1 genotoxic, ELG1 repair inh, Rab9 promoter act, NPC1 promoter act)
Cc1ccc(NC(=O)c2ccc([N+](=O)[O-])cc2Cl)nc1	SMN2 splice up 5µM, ELG1 genotoxic inconclusive, ELG1 repair inh inconclusive, Rab9 promoter act 2.8µM, NPC1 promoter act 2.5µM, FLuc modulator 12µM
COc1ccc2c(c1)S/C(=C\C(=O)c1ccncc1)N2C	ELG1 genotoxic 21µM, ELG1 repair inh inconclusive, Rab9 promoter act inconclusive, NPC1 promoter act inconclusive, FLuc modulator 6.7µM
Cc1cc([N+](=O)[O-])ccc1N1C(=O)c2ccc(C(=O)Nc3ccccc3C(=O)O)cc2C1=O	FLuc modulator inconclusive (no result: SMN2 splice up)
COc1ccc(C(=O)/C=C2\NCCc3cc(OC)c(OC)cc32)cc1OC	ELG1 repair inh 15µM, FLuc modulator inconclusive (no result: SMN2 splice up)
CC(C)(C)C(=O)Nc1nnc(SCC(=O)Nc2ccc3c(c2)OCO3)s1	none
CCNC(=O)NC(=O)C(C)OC(=O)C(C)(C)Oc1ccc(Cl)cc1 (configuration not stated)	none
O=[N+]([O-])c1cccc(N/N=C/c2cccc(O)c2O)c1	SMN2 splice up inconclusive, ELG1 genotoxic inconclusive, ELG1 repair inh inconclusive, FLuc modulator 15µM
O=C1C=C(N2CCCCCC2)C(=O)N1c1ccc(Cl)cc1	ELG1 genotoxic inconclusive, ELG1 repair inh inconclusive, Rab9 promoter act 2.2µM, NPC1 promoter act 1.6µM, FLuc modulator 2.1µM (no result: SMN2 splice up)
COc1cc(OC)c(OC)cc1CNC(=O)c1ccc(COc2ccccc2)cc1	ELG1 repair inh 10µM (no result: SMN2 splice up)
Cc1cccc(/C=N\NC(=O)c2ccc(Cl)cc2)c1O	ELG1 genotoxic inconclusive, ELG1 repair inh inconclusive, Rab9 promoter act inconclusive, FLuc modulator 1.5µM (no result: SMN2 splice up)
CCS(=O)(=O)N1CCc2cc(C(=O)NCCc3ccccc3)ccc21	none (no result: SMN2 splice up, ELG1 genotoxic, ELG1 repair inh, Rab9 promoter act, NPC1 promoter act)
Nn1c(SCc2ccccc2F)nnc1-c1ccccn1	ELG1 genotoxic 18µM, ELG1 repair inh inconclusive, Rab9 promoter act 1.4µM, NPC1 promoter act 4µM, FLuc modulator 15µM (no result: SMN2 splice up)
O=C(OCC(=O)N1CCc2ccccc2C1)c1cccs1	FLuc modulator 10.7µM
C=CCNC(=S)Nc1ccc(N(C)C)cc1	ELG1 repair inh inconclusive (no result: SMN2 splice up)
COc1cc(/C=N/NC(=O)CN2CCCCC2)ccc1OCc1ccc(Br)cc1	SMN2 splice up 10µM, ELG1 genotoxic inconclusive, ELG1 repair inh inconclusive, FLuc modulator 15µM
Cc1ccc(S(=O)(=O)CC(=O)c2ccccc2)cc1	FLuc modulator inconclusive
Cc1cc2ccccn2c1C(=O)c1ccc(Cl)cc1	ELG1 repair inh inconclusive, FLuc modulator inconclusive
COc1ccc(NC(=O)CSc2nnc(N)s2)cc1S(=O)(=O)N1CCCCC1	none (no result: SMN2 splice up, Rab9 promoter act, NPC1 promoter act, FLuc modulator)
COc1ccc(-n2cc3ccc([N+](=O)[O-])cc3n2)cc1	ELG1 genotoxic inconclusive, ELG1 repair inh inconclusive, Rab9 promoter act 0.45µM, NPC1 promoter act 0.71µM, FLuc modulator 0.95µM (no result: SMN2 splice up)
O=C(Nc1cccc(NC(=O)c2cncc(Br)c2)c1)c1cncc(Br)c1	ELG1 repair inh 21µM (no result: SMN2 splice up)
COC(=O)c1ccc(NC(=O)CCN2CCOCC2)cc1	none (no result: SMN2 splice up)
O=C(c1ccccc1SCc1ccc(F)cc1)N1CCOCC1	none (no result: SMN2 splice up)
CCOc1ccccc1NC(=O)c1cc(S(=O)(=O)N2CCOCC2)cn1C	none (no result: SMN2 splice up, ELG1 genotoxic, ELG1 repair inh, Rab9 promoter act, NPC1 promoter act)
O=C(O)CCC(=O)Nc1ccc(C(=O)OC2CCCCC2)cc1	ELG1 repair inh inconclusive, FLuc modulator 13.5µM
Cc1ccc(S(=O)(=O)N2CCCN(C(=O)c3cc4ccccc4[nH]3)CC2)cc1	FLuc modulator 19µM (no result: SMN2 splice up)
Cn1cnc(S(=O)(=O)NCc2ccc(Br)cc2)c1	none (no result: SMN2 splice up)
CC1CCCC(C)N1C(=O)c1cc(-c2ccco2)on1 (configuration not stated)	ELG1 repair inh inconclusive (no result: SMN2 splice up)
COCc1cc(C)nc2sc(C(=O)Nc3cc(C)ccc3F)c(N)c12	FLuc modulator inconclusive (no result: ELG1 genotoxic, ELG1 repair inh, Rab9 promoter act, NPC1 promoter act)
Cc1ccc(C(=O)CC(=O)c2ccc(C(C)(C)C)cc2)cc1	ELG1 repair inh inconclusive, Rab9 promoter act inconclusive, NPC1 promoter act inconclusive, FLuc modulator 9.53µM (no result: SMN2 splice up)
Cc1cccc(C(=O)OCC(=O)N2CCCCCC2)c1	ELG1 genotoxic inconclusive, ELG1 repair inh inconclusive, Rab9 promoter act inconclusive, NPC1 promoter act inconclusive, FLuc modulator 19µM (no result: SMN2 splice up)
O=C(O)c1cccc(-c2nnn(Cc3ccccc3Cl)n2)c1	SMN2 splice up 1.6µM, ELG1 genotoxic inconclusive, ELG1 repair inh inconclusive, Rab9 promoter act 0.4µM, NPC1 promoter act 0.45µM, FLuc modulator 3µM
CC(C)c1ccccc1S(=O)(=O)c1cc(N)c2ncccc2c1[N+](=O)[O-]	none (no result: ELG1 genotoxic, ELG1 repair inh, Rab9 promoter act, NPC1 promoter act, FLuc modulator)
CC(C)c1c(C(=O)N/N=C/c2ccc(Cl)cc2Cl)nnn1-c1nonc1N	FLuc modulator 6µM (no result: SMN2 splice up)
